Laboratory results published in PubChem BioAssay AID1159580 (chemical genetic matrix, 2015).
The campaign covered roughly 5,500 compounds. About 2,000 (36%) were called active. Roughly 18% stayed inconclusive and do not appear here. Cut-off read from the data, not from the text of the source: active = normalized growth mostly below about 0.91 (no sharp cut-off); inconclusive = no clear call, values can overlap the other calls; inactive = mostly above about 0.92. Some of the results follow.

Test: chemical genetic growth profiling, strain panel (AID 1159580);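 note: tested at 20 µM; growth read once vehicle control cultures reached saturation at 30 °C; 1 = growth at the plate median or of vehicle wells; lower values mean less growth of the strain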
Details: S. cerevisiae deletion strains, growth OD

Measured: normalized growth

NCCc1c[nH]c2ccc(C(N)=O)cc12
inactive: locus YAL040C, strain CLN3, active compounds read low 1.1 | locus YCL061C, strain MRC1 (second series), active compounds read low 1 | locus YDR363W, strain ESC2, active compounds read low 1.01 | locus YER002W, strain NOP16, active compounds read low 1.01 | locus YGR078C, strain PAC10, active compounds read low 1.02 | locus YMR307W, strain GAS1, active compounds read low 1 | locus YNL153C, strain GIM3, active compounds read low 1.01 | locus YNL175C, strain NOP13, active compounds read low 1.01 | locus YNL197C, strain WHI3, active compounds read low 1.02 | locus YNL224C, strain SQS1, active compounds read low 0.997 | locus YOR083W, strain WHI5 (second series), active compounds read low 1.02 | locus YPL241C, strain CIN2, active compounds read low 1

O=c1cc(-c2ccccc2O)oc2cc(O)ccc12
inactive: locus YAL021C, strain ccr4, active compounds read low 1.05 | locus YAL026C, strain drs2, active compounds read low 0.977 | locus YAL030W, strain snc1, active compounds read low 0.985 | locus YBL061C, strain skt5, active compounds read low 0.976 | locus YBR009C, strain hhf1, active compounds read low 0.979 | locus YBR023C, strain chs3, active compounds read low 1 | locus YBR171W, strain sec66, active compounds read low 0.951 | locus YBR231C, strain swc5, active compounds read low 0.956 | locus YBR279W, strain paf1, active compounds read low 0.996 | locus YCL011C, strain gbp2, active compounds read low 0.977 | locus YCL016C, strain dcc1, active compounds read low 1.02 | locus YCL069W, strain vba3, active compounds read low 0.97 | locus YCR088W, strain abp1, active compounds read low 0.956 | locus YDL005C, strain med2, active compounds read low 0.956 | locus YDL040C, strain nat1, active compounds read low 0.967 | locus YDR001C, strain nth1, active compounds read low 0.978 | locus YDR069C, strain doa4, active compounds read low 0.95 | locus YDR137W, strain rgp1, active compounds read low 0.958 | locus YDR159W, strain sac3, active compounds read low 0.91 | locus YDR195W, strain ref2 0.962 | locus YDR297W, strain sur2, active compounds read low 0.964 | locus YDR334W, strain swr1, active compounds read low 0.973 | locus YDR335W, strain msn5, active compounds read low 0.979 | locus YDR392W, strain spt3, active compounds read low 0.92 | locus YEL003W, strain gim4, active compounds read low 0.968 | locus YEL037C, strain rad23, active compounds read low 0.962 | locus YEL061C, strain CIN8 (second series), active compounds read low 0.963 | locus YER015W, strain faa2, active compounds read low 0.974 | locus YER016W, strain bim1, active compounds read low 0.973 | locus YER111C, strain swi4, active compounds read low 0.951 | locus YER155C, strain BEM2 (second series), active compounds read low 0.955 | locus YFR010W, strain ubp6, active compounds read low 0.952 | locus YGL167C, strain pmr1, active compounds read low 0.972 | locus YGL173C, strain kem1, active compounds read low 0.95 | locus YGL227W, strain vid30, active compounds read low 0.964 | locus YGL240W, strain doc1, active compounds read low 0.963 | locus YGL253W, strain hxk2, active compounds read low 0.932 | locus YHR013C, strain ard1, active compounds read low 0.952 | locus YHR027C, strain rpn1, active compounds read low 0.965 | locus YHR030C, strain SLT2, active compounds read low 0.978 | locus YHR079C, strain IRE1, active compounds read low 0.987 | locus YHR142W, strain chs7, active compounds read low 0.965 | locus YJL092W, strain hpr5, active compounds read low 0.954 | locus YJL095W, strain BCK1 (second series), active compounds read low 0.994 | locus YJL095W, strain BCK1, active compounds read low 0.997 | locus YJL115W, strain asf1, active compounds read low 0.97 | locus YJL129C, strain trk1, active compounds read low 0.945 | locus YJL154C, strain vps35, active compounds read low 0.979 | locus YJL164C, strain tpk1, active compounds read low 0.992 | locus YJL166W, strain qcr8, active compounds read low 0.966 | locus YJR066W, strain TOR1, active compounds read low 0.929 | locus YKL160W, strain elf1, active compounds read low 1.03 | locus YKR026C, strain gcn3, active compounds read low 0.972 | locus YKR091W, strain srl3, active compounds read low 0.982 | locus YLL001W, strain dnm1, active compounds read low 0.987 | locus YLL026W, active compounds read low 0.969 | locus YLL041C, strain sdh2, active compounds read low 0.977 | locus YLR027C, strain aat2, active compounds read low 0.998 | locus YLR113W, strain HOG1, active compounds read low 1 | locus YLR221C, strain rsa3, active compounds read low 0.938 | locus YLR258W, strain gsy2, active compounds read low 0.994 | locus YLR262C, strain YPT6 (second series), active compounds read low 0.968 | locus YLR320W, strain mms22, active compounds read low 0.95 | locus YLR342W, strain FKS1, active compounds read low 0.974 | locus YLR357W, strain rsc2, active compounds read low 0.978 | locus YLR370C, strain arc18, active compounds read low 0.966 | locus YLR384C, strain iki3, active compounds read low 0.959 | locus YML120C, strain ndi1, active compounds read low 0.996 | locus YMR058W, strain fet3, active compounds read low 0.981 | locus YMR125W, strain sto1, active compounds read low 0.977 | locus YMR129W, active compounds read low 0.987 | locus YMR205C, strain PFK2, active compounds read low 0.996 | locus YMR231W, strain pep5, active compounds read low 0.966 | locus YNL071W, strain lat1, active compounds read low 0.991 | locus YNL183C, strain NPR1, active compounds read low 0.909 | locus YNL209W, strain ssb2, active compounds read low 0.996 | locus YNL248C, strain rpa49, active compounds read low 0.969 | locus YNL322C, strain KRE1 (second series), active compounds read low 0.974 | locus YNR049C, strain mso1, active compounds read low 0.979 | locus YOR001W, strain rrp6, active compounds read low 0.899 | locus YOR070C, strain gyp1, active compounds read low 0.978 | locus YOR080W, strain dia2, active compounds read low 0.972 | locus YOR083W, strain WHI5, active compounds read low 1.03 | locus YOR106W, strain vam3, active compounds read low 0.989 | locus YOR231W, strain MKK1, active compounds read low 0.989 | locus YOR265W, strain rbl2, active compounds read low 0.97 | locus YOR270C, strain vph1, active compounds read low 0.916 | locus YOR290C, strain snf2, active compounds read low 1.02 | locus YPL051W, strain arl3, active compounds read low 0.975 | locus YPL078C, strain atp4, active compounds read low 1.05 | locus YPL106C, strain sse1, active compounds read low 0.984 | locus YPL240C, strain hsp82, active compounds read low 0.971 | locus YPL256C, strain CLN2, active compounds read low 0.95
